{
  "source": "PubChem BioAssay (NCATS)",
  "note": "Several values for one entry are separate records, joined by “and”; a condition that tells them apart may be missing. Equal entries are not always repeated. Records with an inconclusive call do not appear. A call without a number means that no potency is given here. A number with no mark means an inactive call. Activity calls are given as the source filed them. The call rests on the fitted dose curve; in most records, active means well fitted cell-killing curve with a large enough effect; inconclusive means small, poorly fitted or top-dose-only effect, or effect the other way; inactive means no such curve, though single readings can be large or run the other way. Potency means the concentration at half of the fitted maximal effect.",
  "data": [
    {"experiment": "Viability qHTS for spleen associated tyrosine kinase inhibitor (SYKi) naive MV4-11 cells (AID 1963823); further: nearly all actives have a fitted effect of over 40% in size", "conditions": "MV4-11 AML viability, CellTiter-Glo luminescence, 72 h; series mostly up to 45 µM", "outline": "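SYKi-naive MV4-11 AML cells, 500 per well, were exposed to library compounds for 72 hr at 37 C, 5% CO2. Viability was then read by CellTiter-Glo luminescence after 10 min at room temperature.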", "values": [
      {"smiles": "Nc1ccccc1", "Potency": "inactive"},
      {"smiles": "Cc1cccc(C)c1NC1=NCCCS1", "Potency": "inactive"},
      {"smiles": "CC(C)(O)/C=C\\C(=O)[C@](C)(O)[C@H]1[C@H](O)C[C@]2(C)[C@@H]3CC=C4[C@@H](C=C(O)C(=O)C4(C)C)[C@]3(C)C(=O)C[C@@]12C", "Potency": "59 nM (active)"},
      {"smiles": "O=C1c2ccccc2C(=O)c2ccccc21", "Potency": "inactive"},
      {"smiles": "C[N+]1(CCF)[C@@H]2CC[C@H]1CC(OC(=O)C(O)(c1ccccc1)c1ccccc1)C2", "note": "(stereo partly drawn)", "Potency": "inactive"},
      {"smiles": "C=CCN1C[C@H](C)N([C@H](c2ccc(C(=O)N(CC)CC)cc2)c2cccc(OC)c2)C[C@H]1C", "Potency": "inactive"},
      {"smiles": "O=C(N/N=C/c1ccc([N+](=O)[O-])o1)c1cc([N+](=O)[O-])cc([N+](=O)[O-])c1O", "Potency": "inactive"},
      {"smiles": "CCC(OC(C)=O)C(CC(C)NC)(c1ccccc1)c1ccccc1", "note": "(stereo not drawn)", "Potency": "43700 nM (active)"},
      {"smiles": "CCCC[N+]1(C)[C@@H]2CC(OC(=O)[C@H](CO)c3ccccc3)C[C@H]1[C@@H]1O[C@@H]12", "note": "(stereo partly drawn)", "Potency": "inactive"},
      {"smiles": "O=C(CCCN1CCC2(CC1)C(=O)NCN2c1ccccc1)c1ccc(F)cc1", "Potency": "inactive"},
      {"smiles": "C[C@@H](N)[C@@H](O)c1ccccc1", "Potency": "inactive"},
      {"smiles": "CC(O)CN1CCN(CC(=O)[O-])CCN(CC(=O)[O-])CCN(CC(=O)[O-])CC1.[Gd+3]", "note": "(stereo not drawn)", "Potency": "inactive"},
      {"smiles": "CN(C)c1cc2c(cc1Sc1nc3c(N)nccc3n1CCNCC(C)(C)C)OCO2", "Potency": "186 nM (active)"},
      {"smiles": "Oc1ccc(Cl)cc1Cc1ccccc1", "Potency": "24600 nM (active)"},
      {"smiles": "CC(C)(C)c1ccc(O)cc1", "Potency": "inactive"},
      {"smiles": "CN1C(=O)NC(=O)C(C)(C2=CCCCC2)C1=O", "note": "(stereo not drawn)", "Potency": "inactive"},
      {"smiles": "CNC(C)(C)Cc1ccccc1", "Potency": "inactive"},
      {"smiles": "NCCc1cc(O)c(O)cc1O", "Potency": "inactive"},
      {"smiles": "COc1ccc(C(=O)N2CCCC2=O)cc1", "Potency": "inactive"},
      {"smiles": "COP(=O)(OC)C(O)C(Cl)(Cl)Cl", "note": "(stereo not drawn)", "Potency": "inactive"},
      {"smiles": "CN(C)NC(=O)CCC(=O)O", "Potency": "inactive"},
      {"smiles": "CCOP(=S)(OCC)Oc1cc(C)nc(C(C)C)n1", "Potency": "inactive"},
      {"smiles": "CC1(C)CC(O)CC(C)(C)N1O", "Potency": "inactive"},
      {"smiles": "CCCN1CCO[C@@H]2c3cc(O)ccc3OC[C@H]21", "Potency": "inactive"},
      {"smiles": "CCN(C(C)=O)c1cccc(-c2ccnc3c(C#N)cnn23)c1", "Potency": "inactive"},
      {"smiles": "Oc1cc(Cl)ccc1Oc1ccc(Cl)cc1Cl", "Potency": "19700 nM (active)"},
      {"smiles": "COc1cc(CC(C)N)cc(OC)c1OC", "note": "(stereo not drawn)", "Potency": "inactive"},
      {"smiles": "Cc1ccc2c(c1)C1CN(C)CCC1N2", "note": "(stereo not drawn)", "Potency": "inactive"},
      {"smiles": "C[C@@H]1CN(Cc2ccc(F)cc2)CCN1C(=O)COc1ccc(Cl)cc1NC(N)=O", "Potency": "934 nM (active)"},
      {"smiles": "C/C=C(/C)C(=O)O[C@H]1C(C)=C2[C@H]([C@@H]1OC(=O)CCCCCCC)[C@@](C)(OC(C)=O)C[C@H](OC(=O)CCC)[C@@]1(O)[C@H]2OC(=O)[C@@]1(C)O", "Potency": "25.9 nM (active) and 20.9 nM (active)"},
      {"smiles": "OC(O)C(Cl)(Cl)Cl", "Potency": "inactive"},
      {"smiles": "COc1ccc(OC)c(CC(C)N)c1", "note": "(stereo not drawn)", "Potency": "inactive"},
      {"smiles": "ClC1=C(Cl)C2(Cl)C(CBr)CC1(Cl)C2(Cl)Cl", "note": "(stereo not drawn)", "Potency": "inactive"},
      {"smiles": "COP(=S)(OC)Oc1ccc(SC)c(C)c1", "Potency": "inactive"},
      {"smiles": "CC(C)(C)NC[C@H](O)c1ccc(O)cc1Cl", "Potency": "inactive"},
      {"smiles": "O=C(NC(O)C(Cl)(Cl)Cl)NC(O)C(Cl)(Cl)Cl", "note": "(stereo not drawn)", "Potency": "inactive"},
      {"smiles": "COc1cc(C)[nH]c(=O)c1CNC(=O)c1c(C)n([C@H](C)C2CCOCC2)c2ccccc12", "Potency": "inactive"},
      {"smiles": "Cn1c(COP(=O)(NCCBr)NCCBr)cnc1[N+](=O)[O-]", "Potency": "10500 nM (active)"},
      {"smiles": "COC12C(COC(N)=O)C3=C(C(=O)C(C)=C(N)C3=O)N1CC1C2N1C", "note": "(stereo not drawn)", "Potency": "590 nM (active)"}
    ]},
    {"experiment": "Viability qHTS for spleen associated tyrosine kinase inhibitor (SYKi) drug resistant MV4-11 cells (AID 1963824); further: nearly all actives have a fitted effect of over 35% in size", "conditions": "SYKi-resistant MV4-11 viability, CellTiter-Glo, 72 h; series mostly up to 45 µM", "outline": "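CellTiter-Glo luminescence, read 10 min after reagent addition, reports viability after a 72 hr compound exposure. Cells are an MV4-11 line made resistant to SYK inhibition, seeded at 500 per well onto compound-containing plates.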", "values": [
      {"smiles": "Nc1ccccc1", "Potency": "inactive"},
      {"smiles": "Cc1cccc(C)c1NC1=NCCCS1", "Potency": "inactive"},
      {"smiles": "CC(C)(O)/C=C\\C(=O)[C@](C)(O)[C@H]1[C@H](O)C[C@]2(C)[C@@H]3CC=C4[C@@H](C=C(O)C(=O)C4(C)C)[C@]3(C)C(=O)C[C@@]12C", "Potency": "46.8 nM (active)"},
      {"smiles": "O=C1c2ccccc2C(=O)c2ccccc21", "Potency": "inactive"},
      {"smiles": "C[N+]1(CCF)[C@@H]2CC[C@H]1CC(OC(=O)C(O)(c1ccccc1)c1ccccc1)C2", "note": "(stereo partly drawn)", "Potency": "inactive"},
      {"smiles": "C=CCN1C[C@H](C)N([C@H](c2ccc(C(=O)N(CC)CC)cc2)c2cccc(OC)c2)C[C@H]1C", "viability, % of control": "93.3% [at 9.25 µM]"},
      {"smiles": "O=C(N/N=C/c1ccc([N+](=O)[O-])o1)c1cc([N+](=O)[O-])cc([N+](=O)[O-])c1O", "Potency": "inactive"},
      {"smiles": "CCC(OC(C)=O)C(CC(C)NC)(c1ccccc1)c1ccccc1", "note": "(stereo not drawn)", "Potency": "31000 nM (active)"},
      {"smiles": "CCCC[N+]1(C)[C@@H]2CC(OC(=O)[C@H](CO)c3ccccc3)C[C@H]1[C@@H]1O[C@@H]12", "note": "(stereo partly drawn)", "Potency": "inactive"},
      {"smiles": "O=C(CCCN1CCC2(CC1)C(=O)NCN2c1ccccc1)c1ccc(F)cc1", "Potency": "inactive"},
      {"smiles": "C[C@@H](N)[C@@H](O)c1ccccc1", "Potency": "inactive"},
      {"smiles": "CC(O)CN1CCN(CC(=O)[O-])CCN(CC(=O)[O-])CCN(CC(=O)[O-])CC1.[Gd+3]", "note": "(stereo not drawn)", "Potency": "inactive"},
      {"smiles": "CN(C)c1cc2c(cc1Sc1nc3c(N)nccc3n1CCNCC(C)(C)C)OCO2", "Potency": "184 nM (active) and 235 nM (active)"},
      {"smiles": "Oc1ccc(Cl)cc1Cc1ccccc1", "Potency": "24600 nM (active)"},
      {"smiles": "CC(C)(C)c1ccc(O)cc1", "Potency": "inactive"},
      {"smiles": "CN1C(=O)NC(=O)C(C)(C2=CCCCC2)C1=O", "note": "(stereo not drawn)", "Potency": "inactive"},
      {"smiles": "CNC(C)(C)Cc1ccccc1", "Potency": "inactive"},
      {"smiles": "NCCc1cc(O)c(O)cc1O", "Potency": "inactive"},
      {"smiles": "COc1ccc(C(=O)N2CCCC2=O)cc1", "Potency": "inactive"},
      {"smiles": "COP(=O)(OC)C(O)C(Cl)(Cl)Cl", "note": "(stereo not drawn)", "Potency": "inactive"},
      {"smiles": "CN(C)NC(=O)CCC(=O)O", "Potency": "inactive"},
      {"smiles": "CCOP(=S)(OCC)Oc1cc(C)nc(C(C)C)n1", "Potency": "inactive"},
      {"smiles": "CC1(C)CC(O)CC(C)(C)N1O", "Potency": "inactive"},
      {"smiles": "CCCN1CCO[C@@H]2c3cc(O)ccc3OC[C@H]21", "Potency": "inactive"},
      {"smiles": "CCN(C(C)=O)c1cccc(-c2ccnc3c(C#N)cnn23)c1", "Potency": "inactive"},
      {"smiles": "Oc1cc(Cl)ccc1Oc1ccc(Cl)cc1Cl", "Potency": "7.85 µM (active) and 16.8 µM (active)"},
      {"smiles": "COc1cc(CC(C)N)cc(OC)c1OC", "note": "(stereo not drawn)", "Potency": "inactive"},
      {"smiles": "Cc1ccc2c(c1)C1CN(C)CCC1N2", "note": "(stereo not drawn)", "Potency": "inactive"},
      {"smiles": "C[C@@H]1CN(Cc2ccc(F)cc2)CCN1C(=O)COc1ccc(Cl)cc1NC(N)=O", "Potency": "820 nM (active)"},
      {"smiles": "C/C=C(/C)C(=O)O[C@H]1C(C)=C2[C@H]([C@@H]1OC(=O)CCCCCCC)[C@@](C)(OC(C)=O)C[C@H](OC(=O)CCC)[C@@]1(O)[C@H]2OC(=O)[C@@]1(C)O", "Potency": "18.4 nM (active) and 3.7 nM (active)"},
      {"smiles": "OC(O)C(Cl)(Cl)Cl", "Potency": "inactive"},
      {"smiles": "COc1ccc(OC)c(CC(C)N)c1", "note": "(stereo not drawn)", "Potency": "inactive"},
      {"smiles": "ClC1=C(Cl)C2(Cl)C(CBr)CC1(Cl)C2(Cl)Cl", "note": "(stereo not drawn)", "Potency": "inactive"},
      {"smiles": "COP(=S)(OC)Oc1ccc(SC)c(C)c1", "Potency": "inactive"},
      {"smiles": "CC(C)(C)NC[C@H](O)c1ccc(O)cc1Cl", "Potency": "inactive"},
      {"smiles": "O=C(NC(O)C(Cl)(Cl)Cl)NC(O)C(Cl)(Cl)Cl", "note": "(stereo not drawn)", "Potency": "inactive"},
      {"smiles": "COc1cc(C)[nH]c(=O)c1CNC(=O)c1c(C)n([C@H](C)C2CCOCC2)c2ccccc12", "Potency": "inactive"},
      {"smiles": "Cn1c(COP(=O)(NCCBr)NCCBr)cnc1[N+](=O)[O-]", "Potency": "5900 nM (active)"},
      {"smiles": "COC12C(COC(N)=O)C3=C(C(=O)C(C)=C(N)C3=O)N1CC1C2N1C", "note": "(stereo not drawn)", "Potency": "833 nM (active)"}
    ]}
  ]
}
